Only some compounds are listed: those with a hit (about 5.7% of all), similar ones and a draw of the others.
DAX1 inh-1: blocks DAX1 repression of SF-1 activated StAR promoter; HEK293T StAR-luciferase reporter, SF-1/DAX-1 repression relief; inhibition, % at 6.8 µM; 370,000 tested, 1.1% active;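 active = inhibition above the mean over all tested compounds plus 3 SD, cut at about 3.6% in these data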;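 note: 0% = DAX-1 cells with DMSO and 100% = cells lacking DAX-1 with DMSO; higher inhibition means more luminescence from relief of DAX-1 repression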
DAX1 inh-2: inhibitors of human orphan nuclear receptor DAX1 (NR0B1) | HEK293 Gal4-DAX1 luciferase reporter, luminescence | 340,000 tested, 0.99% active | AID 504766 | inhibition, % at 6.75 µM;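 active = inhibition above the mean over all tested compounds plus 3 SD, cut at about 4.2% in these data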;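 note: 0% = DAX1-transfected cells with DMSO and 100% = empty-vector control cells with DMSO; inhibition shows as a rise in luminescence from relieved DAX1 repression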
hgDAF12 agonist: agonists of H. glycines DAF-12 nuclear receptor; HEK293 GAL4-hgDAF12 UAS-luciferase reporter, agonist luminescence; normalized to butyrate control; activation, % at 6.8 µM; 370,000 tested, 1.8% active;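 active = activation above a cutoff set at the mean of all screened compounds plus 3 SD, cut at about 10% in these data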;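 note: 0% = DMSO wells and 100% = sodium butyrate wells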
AHR activator: activators of human aryl hydrocarbon receptor; P35869; AHR-responsive luciferase reporter cells, luminescence; activation, % at 5 µM; 320,000 tested, 2.5% active; AID 2796; in the data active = activation above about 47%;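 note: 0% = vehicle wells and 100% = reference agonist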
Target sequence (P35869 whole entry, looked up): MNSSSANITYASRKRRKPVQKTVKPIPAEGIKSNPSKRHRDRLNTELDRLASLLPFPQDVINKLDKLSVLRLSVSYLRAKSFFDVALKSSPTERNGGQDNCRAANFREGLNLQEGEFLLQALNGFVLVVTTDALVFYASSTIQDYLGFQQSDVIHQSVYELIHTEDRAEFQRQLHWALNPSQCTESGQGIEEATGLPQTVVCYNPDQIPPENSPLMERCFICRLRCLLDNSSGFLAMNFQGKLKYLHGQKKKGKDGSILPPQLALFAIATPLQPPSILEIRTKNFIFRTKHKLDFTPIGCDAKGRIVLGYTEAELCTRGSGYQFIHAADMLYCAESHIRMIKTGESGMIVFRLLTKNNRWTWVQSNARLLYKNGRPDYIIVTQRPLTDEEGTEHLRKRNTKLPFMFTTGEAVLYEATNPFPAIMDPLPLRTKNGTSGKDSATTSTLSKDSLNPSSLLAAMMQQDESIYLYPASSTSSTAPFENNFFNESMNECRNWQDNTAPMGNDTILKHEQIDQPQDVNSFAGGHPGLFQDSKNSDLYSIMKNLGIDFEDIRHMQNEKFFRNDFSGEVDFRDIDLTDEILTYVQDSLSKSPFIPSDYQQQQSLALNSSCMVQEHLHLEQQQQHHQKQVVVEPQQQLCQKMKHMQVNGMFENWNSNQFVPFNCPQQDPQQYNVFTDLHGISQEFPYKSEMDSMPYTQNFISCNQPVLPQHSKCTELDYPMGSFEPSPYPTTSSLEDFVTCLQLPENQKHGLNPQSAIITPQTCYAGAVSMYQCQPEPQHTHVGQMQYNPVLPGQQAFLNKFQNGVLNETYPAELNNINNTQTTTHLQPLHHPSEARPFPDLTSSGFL
hcDAF-12 act: activators of H. contortus DAF-12 nuclear receptor; HEK293 hcDAF-12 lit1-tk-luc reporter, luminescence; 0% DMSO, 100% Δ7-dafachronic acid; activation, % at 6.8 µM; 370,000 tested, 1.4% active; AID 652067;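 active = activation above the mean of all tested compounds plus 3 SD, cut at about 5.5% in these data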;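 note: 100% = response to 3 µM Δ7-dafachronic acid high control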
ssDAF12 agonist: activates DAF-12 receptor from parasite S. stercoralis; 370,000 tested, 1% active; AID 652126; HEK293 ssDAF-12/GRIP1 lit1-tk-luc reporter, luminescence; % of 3 µM dafachronic acid response; activation, % at 6.8 µM;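 active = activation above the mean over all tested compounds plus 3 SD, cut at about 0.9% in these data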;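 note: 0% = DMSO-only wells and 100% = 3 µM delta7-dafachronic acid wells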
Starred values were filed as active, the others as inactive; nt = no result given.

SMILES	DAX1 inh-1	DAX1 inh-2	hgDAF12 agonist	AHR activator	hcDAF-12 act	ssDAF12 agonist
Cc1ccc(-n2c(P(C)(=O)O)nc3ccccc32)cc1	0.1	-0.1	3.9	0.5	-1.6	-1.2
COc1ccc(OCc2cc(C(=O)N(C)Cc3cc(C4CC4)n[nH]3)no2)c(Cl)c1	4.2*	1.5	8.0	8.5	4.1	-1.2
Cc1ccc(S(=O)(=O)N(Cc2ccccc2Cl)C(=O)N2CCN(C)CC2)cc1	-0.6	-1.0	2.0	1.0	2.4	-0.3
O=C(NNC(=O)c1cc2ccccc2oc1=O)c1ccccc1	0.4	0.2	1.5	-1.6	-0.5	-0.5
COC(=O)c1ccccc1NC(=O)COC(=O)C1CCCCC1	0.0	4.4*	-3.0	0.8	-1.4	0.6
O=C(O)c1ccc(NC(=O)c2ccccc2Br)c(NC(=O)c2ccccc2Br)c1	0.1	1.1	-1.4	0.1	-0.6	-1.8
CC(=O)C1=C(C)NC(=O)NC1c1cccc(O)c1 (configuration not stated)	1.7	-1.3	-2.4	4.7	-1.5	-1.6
O=C(CCNS(=O)(=O)c1ccc2[nH]c(=O)oc2c1)Nc1cccc(Br)c1	-0.3	0.9	-0.5	3.9	0.0	-1.4
CCOC(=O)N1CCN(C(=O)c2cc(COc3ccc(OC)cc3Cl)on2)CC1	-0.8	2.3	2.2	14.7	-0.4	-1.2
COc1cc(/C=C2\Oc3cc(O)ccc3C2=O)ccc1O	4.3*	7.4*	9.4	1.0	1.9	-0.9
CCOC(=O)Cc1cc(-c2ccccc2)nc2ccc3ccccc3c12	0.2	-0.1	5.1	93.2*	2.8	-0.5
CCOC(=O)CC1C(=O)NCCN1C(=O)c1ccc(C)cc1 (configuration not stated)	0.3	1.2	-2.1	-1.0	-0.4	-1.5
COc1ccc2nc(SCC(N)=O)[nH]c2c1	-0.2	0.8	0.4	2.9	-1.2	-1.3
O=C(NCc1ccccn1)c1cn(CCc2ccccc2)nn1	-0.1	1.3	-0.9	7.6	-0.7	-1.2
Cc1cccc(N=NC(=S)NNc2cccc(C)c2)c1	3.7*	2.3	9.3	nt	6.1*	0.2
Cc1nc([N+](=O)[O-])cn1CCCCN1C(=O)c2ccccc2C1=O	0.8	1.3	1.4	-2.7	-1.9	-1.1
COc1ccc(S(=O)(=O)Nc2ccc(C)cn2)cc1	0.2	4.6*	0.2	3.7	-1.1	-1.0
COc1ccc(CNC(=O)c2cc(-c3ccc(OC)c(OC)c3)on2)cc1	-0.7	0.2	-2.0	-8.6	-2.5	-0.9
Cc1ccccc1CC(=O)Nc1ccc(S(=O)(=O)N2CCN(C)CC2)cc1	-0.3	1.5	-0.7	2.2	-0.6	-0.4
O=C(/C=C/c1cccc(F)c1)Nc1ccc(S(=O)(=O)Nc2ncccn2)cc1	0.3	-1.4	-1.9	54.0*	-0.6	-1.2
COC(=O)c1ccc2c(c1)NC(=O)C(N(CC(C)C)CC(C)C)S2 (configuration not stated)	0.3	5.1*	-2.5	-0.4	0.4	-1.1
CC(=O)C(C(c1ccccc1)N1CCOCC1)N1CCOCC1 (configuration not stated)	0.3	0.3	-3.2	nt	0.2	-1.3
CCOc1ccc(C(=O)Nc2ncccc2Cl)cc1	1.5	0.8	11.2*	7.7	1.9	-0.3
O=C1/C(=C/c2ccc(O)c(O)c2)Oc2cc(O)ccc21	2.8	0.6	7.2	0.0	1.0	-1.1
N/C(=N\OC(=O)C12CC3CC(CC(C3)C1)C2)c1cccnc1	0.9	0.6	2.5	0.6	-0.7	-1.1
SMILES	DAX1 inh-1	DAX1 inh-2	hgDAF12 agonist	AHR activator	hcDAF-12 act	ssDAF12 agonist
CCOc1ccc2nc(SC(C)C(N)=O)[nH]c2c1 (configuration not stated)	0.5	3.0	2.4	18.2	0.3	-0.8
O=C(Nc1nccs1)c1ccc(Br)o1	1.2	2.2	8.1	57.5*	5.8*	-0.5
CCC(=O)Nc1ccc(-c2ccc(N3CCC(C)CC3)nn2)cc1	nt	1.4	nt	-4.1	nt	nt
CN1CCN(C(=O)/C(=C/c2ccccc2Cl)NC(=O)c2ccccc2)CC1	0.2	1.3	1.4	5.1	2.8	0.8
Cc1nnc(SCC(=O)Nc2ccc(Cl)cn2)n1Cc1ccccc1	-0.5	6.0*	-1.2	6.4	-0.6	-0.9
N#Cc1c(N)c2ccccn2c1C(=O)c1ccc(Br)cc1	-0.1	-0.1	-0.8	61.4*	0.3	-0.9
c1ccc(COc2ccc(OCCN3CCCC3)cc2)cc1	0.5	-1.6	6.0	3.7	0.6	-1.8
O=C1Nc2ccccc2/C1=N\N=C\c1ccc(O)c(O)c1	-0.2	4.5*	-0.3	19.4	3.3	-0.6
C=CCn1cnc2c(nnn2-c2ccc(Cl)cc2)c1=O	-1.1	0.8	2.8	84.4*	0.8	-1.8
O=C(CSc1ccc(-c2nc3ccccc3[nH]2)cn1)Nc1ccc(S(=O)(=O)N2CCCC2)cc1	-0.1	0.4	0.4	3.5	1.1	-0.8
N/C(=N\OC(=O)COc1ccc(Br)cc1Cl)c1cccnc1	-0.2	0.9	11.6*	16.5	2.2	-0.9
CCCCOCCCNc1ncnc2c1[nH]c1ccccc12	-3.8	-3.4	-8.5	21.7	-3.9	-2.9
Cc1ccc(NS(=O)(=O)c2cc(C(N)=O)ccc2C)cc1	-0.8	0.9	-1.5	-0.3	-0.7	-0.8
Cc1cc(NC(=O)c2ccc(Cl)cc2)c(C)cc1O	0.5	3.4	-0.4	33.8	4.8	0.2
Cc1cc([N+](=O)[O-])ccc1NCc1ccccc1[N+](=O)[O-]	0.2	0.0	-0.9	2.2	-1.7	-1.4
O=C(O)CCC(=O)c1ccc2sc3ccccc3c2c1	0.5	0.6	0.3	nt	1.3	-0.2
COc1cccc(CNC(=O)C2CCN(S(=O)(=O)c3ccc4c(c3)CCC(=O)N4)CC2)c1	-0.9	5.0*	2.4	-2.5	-0.1	-0.9
COc1ccc(-c2nc3c(C)cc(Br)cn3c2Cc2cccc(F)c2)cc1OC	-1.2	nt	3.6	nt	0.8	-1.4
Cc1cccc2c1[nH]c1nc(N/N=C\c3ccco3)nnc12	-0.3	nt	-2.1	79.2*	1.0	-0.6
COC(=O)C1=C(C)N(c2ccc(C)c(C)c2)/C(=C/c2cccs2)C1=O	0.1	-0.2	0.9	-2.3	-0.7	-0.5
COc1ccc2sc(-c3ccccc3OC)c(C#Cc3cncn3C)c2c1	-1.0	-1.0	0.6	47.9*	-1.4	-1.3
COc1ccccc1-c1sc2cc3c(cc2c1C#Cc1cncn1C)OCO3	0.0	-1.0	-0.7	65.0*	-2.3	-1.7
O=C(NCCNC(=O)c1ccccn1)c1ccc(Cl)cc1	0.2	1.1	0.4	-0.7	-2.0	-1.5
Cc1ccccc1C(=O)NC1CCN(CC(=O)NCc2cccs2)CC1	0.2	5.2*	2.6	-0.6	-1.4	-1.7
CCn1c(CSc2nc(C)cc(C)n2)nnc1SCC(=O)Nc1nc(-c2ccccc2)cs1	-0.4	-0.3	1.0	3.2	-0.8	-1.2
